Test [1] is described as follows: NCI Yeast Anticancer Drug Screen. Data for the rad50 strain (AID 155).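 Also: 0% = growth of vehicle-only cultures of the same strain.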 The settings on record: S. cerevisiae rad50 strain growth inhibition, hits give high values. In short, it runs like this:
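Yeast carrying a defined DNA repair defect were exposed to test compounds, and growth was compared with vehicle-treated controls to give percent inhibition.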

A short description of test [2]: NCI Yeast Anticancer Drug Screen. Data for the mec2-1 strain (AID 157). The following applies: S. cerevisiae mec2-1 strain, hits give high values. In short, it runs like this:
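Each compound was tested on mec2-1 yeast, a strain altered in DNA damage repair or cell cycle control. Growth inhibition is reported relative to vehicle.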

A short description of test [3]: NCI Yeast Anticancer Drug Screen. Data for the sgs1 mgt1 strain (AID 161).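 Also: 0% = growth of cultures given vehicle only.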 The settings on record: S. cerevisiae sgs1 mgt1 strain, hits give high values. In short, it runs like this: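 Genetically altered yeast, compound exposure, growth inhibition relative to vehicle.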
Test [4] is described as follows: NCI Yeast Anticancer Drug Screen. Data for the cln2 rad14 strain (AID 165).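 Also: 0% = growth equal to vehicle treated cultures.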 The following applies: S. cerevisiae cln2 rad14 strain, hits give high values. Put shortly:
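Test compounds were added to cln2 rad14 yeast cultures; inhibition of growth was then determined by comparison with vehicle treatment.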

A short description of test [5]: NCI Yeast Anticancer Drug Screen. Data for the bub3 strain (AID 167). The settings on record: S. cerevisiae bub3 mutant strain, hits give high values. In short, it runs like this:
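Compounds were applied to a genetically altered yeast strain carrying a cell-cycle control defect. Growth inhibition was scored against vehicle-treated controls.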

The nature of test [6]: NCI Yeast Anticancer Drug Screen. Data for the mlh1 rad18 strain (AID 175). The settings on record: S. cerevisiae mlh1 rad18 strain growth inhibition, hits give high values. Put shortly:
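Inhibition values reflect reduced growth of mutant yeast versus vehicle-treated controls following compound exposure; the mutations affect DNA damage repair.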

Where [7] appears, read: at 5.0 µM (retest, dose inferred, filed as 0.5).
[8] abbreviates: at 50.0 µM (retest, dose inferred, filed as 5.0).

Compounds without any hit were thinned out: in the full panel of roughly 79,000, 15% have a hit. A number with no mark means an inactive call. Calls of active or inactive are those of the source. Rule as the data show it: active = growth inhibition above about 70%; inactive = the rest.

The record followed here is PubChem BioAssay (NCI).

As for `C(=C1/CNC/C(=C/c2ccccc2)C1)/c1ccccc1`, the growth inhibition in test [1] (setting [7]) was 11%; in test [1] (setting [8]), 99% (active); in test [1] (at 50.0 µM), 99.5% (active); in test [2] (setting [7]) it was 17%; in test [2] (setting [8]), 99% (active); in test [2] (at 50.0 µM), 99.6% (active). Also, the growth inhibition in test [3] (setting [7]) is 16%; in test [3] (setting [8]) it was 96% (active); in test [3] (at 50.0 µM), 99.5% (active); in test [4] (setting [7]), 27%; in test [4] (setting [8]), 99% (active); in test [4] (at 50.0 µM) it was 99.2% (active). The growth inhibition in test [5] (setting [7]) was 6%; in test [5] (setting [8]), 99% (active); in test [5] (at 50.0 µM), 99.3% (active); in test [6] (setting [7]) it was -1%; in test [6] (setting [8]), 97% (active); in test [6] (at 50.0 µM), 99.3% (active).

On to `Cc1ccc(S(=O)(=O)C(C#N)(CCC(=O)/C=C/c2ccccc2)CCC(=O)/C=C/c2ccccc2)cc1`, for which the growth inhibition in test [1] (setting [7]) is 1%; in test [1] (setting [8]) it was 6%; in test [1] (at 50.0 µM), 16.2%; in test [2] (setting [7]) it was -4%; in test [2] (setting [8]), 35%; in test [2] (at 50.0 µM) it was 2.35%. In addition, the growth inhibition in test [3] (setting [7]) was 2%; in test [3] (setting [8]) it was -2%; in test [3] (at 50.0 µM) it was 26.9%; in test [4] (setting [7]) it was 3%; in test [4] (setting [8]), 4%; in test [4] (at 50.0 µM) it was 77.3% (active). Moreover, the growth inhibition in test [5] (setting [7]) is -3%; in test [5] (setting [8]), -2%; in test [5] (at 50.0 µM), -9.3%; in test [6] (setting [7]), 1%; in test [6] (setting [8]), -28%; in test [6] (at 50.0 µM), 20%.

`CCCCCCCCCCCCOC(=O)CC1CC(C(C)=O)C1(C)C` (configuration not stated): the growth inhibition in test [1] (setting [7]) is 2%; in test [1] (setting [8]) it was -9%; in test [1] (at 50.0 µM) it was 18.5%; in test [2] (setting [7]), 0%; in test [2] (setting [8]), -7%; in test [2] (at 50.0 µM) it was -20.8%. Also, the growth inhibition is 0% in test [3] (setting [7]); -7% in test [3] (setting [8]); 24.1% in test [3] (at 50.0 µM); 1% in test [4] (setting [7]); -8% in test [4] (setting [8]); 84.3% (active) in test [4] (at 50.0 µM). Also, the growth inhibition was -3% in test [5] (setting [7]); -13% in test [5] (setting [8]); 11.2% in test [5] (at 50.0 µM); 25% in test [6] (setting [7]); -4% in test [6] (setting [8]); 41.2% in test [6] (at 50.0 µM).

`C[n+]1c(-c2cccc(OCCCCCCCCCCOc3cccc(-c4c5cc(N)ccc5c5ccc(N)cc5[n+]4C)c3)c2)c2cc(N)ccc2c2ccc(N)cc21`: the growth inhibition was 99% (active) in test [1] (setting [7]); 81% (active) in test [1] (setting [8]); 79.4% (active) in test [1] (at 50.0 µM); 99% (active) in test [2] (setting [7]); 84% (active) in test [2] (setting [8]); 84.4% (active) in test [2] (at 50.0 µM). Further, the growth inhibition in test [3] (setting [7]) is 99% (active); in test [3] (setting [8]) it was 85% (active); in test [3] (at 50.0 µM) it was 87.9% (active); in test [4] (setting [7]) it was 99% (active); in test [4] (setting [8]), 86% (active); in test [4] (at 50.0 µM), 88% (active). The growth inhibition is 99% (active) in test [5] (setting [7]); 80% (active) in test [5] (setting [8]); 84.2% (active) in test [5] (at 50.0 µM); 97% (active) in test [6] (setting [7]); 68% in test [6] (setting [8]); 87.7% (active) in test [6] (at 50.0 µM).

With `CCCCCC(C)C1=NC(C)(C)CC(C)O1` (configuration not stated), the growth inhibition in test [1] (setting [7]) was -153%; in test [1] (setting [8]), -154%; in test [1] (at 50.0 µM), 5.85%; in test [2] (setting [7]), -51%; in test [2] (setting [8]) it was -57%; in test [2] (at 50.0 µM), -3.85%. Moreover, the growth inhibition in test [3] (setting [7]) was -64%; in test [3] (setting [8]), -68%; in test [3] (at 50.0 µM), -0.45%; in test [4] (setting [7]), -62%; in test [4] (setting [8]), -64%; in test [4] (at 50.0 µM), 32.4%. The growth inhibition in test [5] (setting [7]) was -73%; in test [5] (setting [8]), -81%; in test [5] (at 50.0 µM) it was -3.2%; in test [6] (setting [7]) it was -139%; in test [6] (setting [8]) it was -116%; in test [6] (at 50.0 µM), 12.1%.

`N#CC12CC3=C(N=C1NC1=C(CCc4ccccc41)C2)c1ccccc1CC3` (configuration not stated): the growth inhibition was 24% in test [1] (setting [7]); 51% in test [1] (setting [8]); 57.8% in test [1] (at 50.0 µM); 19% in test [2] (setting [7]); 34% in test [2] (setting [8]); 42.8% in test [2] (at 50.0 µM). Further, the growth inhibition in test [3] (setting [7]) was 20%; in test [3] (setting [8]) it was 44%; in test [3] (at 50.0 µM), 48.5%; in test [4] (setting [7]) it was 18%; in test [4] (setting [8]), 29%; in test [4] (at 50.0 µM), 17.9%. Also, the growth inhibition was 23% in test [5] (setting [7]); 45% in test [5] (setting [8]); 51.1% in test [5] (at 50.0 µM); 20% in test [6] (setting [7]); 60% in test [6] (setting [8]); 24.6% in test [6] (at 50.0 µM).

Take `O=S(=O)(Nc1ccccn1)c1ccc(N=Cc2c3ccccc3nc3cc(Cl)ccc23)cc1`: the growth inhibition is 2% in test [1] (setting [7]); 27% in test [1] (setting [8]); 98.8% (active) in test [1] (at 50.0 µM); 5% in test [2] (setting [7]); 18% in test [2] (setting [8]); 85.8% (active) in test [2] (at 50.0 µM). In addition, the growth inhibition in test [3] (setting [7]) was 1%; in test [3] (setting [8]), 1%; in test [3] (at 50.0 µM), 99.2% (active); in test [4] (setting [7]), 4%; in test [4] (setting [8]) it was -17%; in test [4] (at 50.0 µM), 97.5% (active). Further, the growth inhibition was 9% in test [5] (setting [7]); 6% in test [5] (setting [8]); 57.6% in test [5] (at 50.0 µM); 5% in test [6] (setting [7]); 6% in test [6] (setting [8]); 98.2% (active) in test [6] (at 50.0 µM).

`N#CSC#CCCC#CSC#N`: the growth inhibition in test [1] (setting [7]) was 52%; in test [1] (setting [8]), 57%; in test [1] (at 50.0 µM), 92.5% (active); in test [2] (setting [7]) it was 43%; in test [2] (setting [8]) it was 55%; in test [2] (at 50.0 µM), 93.9% (active). Besides, the growth inhibition in test [3] (setting [7]) is 100% (active); in test [3] (setting [8]), 100% (active); in test [3] (at 50.0 µM), 94.2% (active); in test [4] (setting [7]), 99% (active); in test [4] (setting [8]) it was 99% (active); in test [4] (at 50.0 µM) it was 92.9% (active). For the same molecule, the growth inhibition was 100% (active) in test [5] (setting [7]); 98% (active) in test [5] (setting [8]); 92.4% (active) in test [5] (at 50.0 µM); 47% in test [6] (setting [7]); 46% in test [6] (setting [8]); 88.9% (active) in test [6] (at 50.0 µM).

With `COC(=O)c1ccccc1C=C(c1ccc([N+](=O)[O-])cc1)c1ccc([N+](=O)[O-])cc1`, the growth inhibition is 4% in test [1] (setting [7]); 94% (active) in test [1] (setting [8]); 93.2% (active) in test [1] (at 50.0 µM); -2% in test [2] (setting [7]); 99% (active) in test [2] (setting [8]); 95.8% (active) in test [2] (at 50.0 µM). The growth inhibition in test [3] (setting [7]) was 4%; in test [3] (setting [8]), 98% (active); in test [3] (at 50.0 µM), 96.5% (active); in test [4] (setting [7]) it was -11%; in test [4] (setting [8]) it was 97% (active); in test [4] (at 50.0 µM), 95.1% (active). For the same molecule, the growth inhibition is -2% in test [5] (setting [7]); 98% (active) in test [5] (setting [8]); 94.6% (active) in test [5] (at 50.0 µM); 28% in test [6] (setting [7]); 97% (active) in test [6] (setting [8]); 96% (active) in test [6] (at 50.0 µM).
